Laboratory results published in the supplement of paper PMC12494721.
Counter-ions that a name gives are not always drawn.

How the values were obtained:
Conditions in all cases: 20 µM; incubation time: 27 h, anaerobic, 37 °C;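 for the amine columns active = adjusted P below 0.05 in both replicates with a change the same way and a mean fold change under 0.8 or over 1.25; inactive = the rest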
[1] = tested on: Clostridium sporogenes DSM 1664; test: growth (OD595) fold change vs plate DMSO controls (fold change (ratio)); higher = more growth
In short: (§1)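 Growth is expressed as the fold change relative to the median of the DMSO control wells on each plate. Cultures in mGAM were grown anaerobically in 96-well plates for 27 h at 37 °C, shaken, and read at 595 nm. Readings were blank-subtracted, corrected for compound background with 20 µM compound solutions in water, and converted to OD with a calibration factor of 5. Fold changes above 1.5 were set to NA, and each value is the mean of 2 biological replicates.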

Escherichia coli IAI1 [2] = test: as above
In short: as §1

[3] = tested on: Klebsiella aerogenes DSM 30053; test: as above
In short: as §1

[4] = tested on: Ruminococcus gnavus DSM 108212; test: as above
In short: as §1

[5] = tested on: Klebsiella aerogenes DSM 30053; test: fold change of Histamine concentration vs plate DMSO controls (fold change (ratio)); higher = more amine produced, active = hit call of the paper (significant change in both replicates, either direction)
In short: (§2)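 Amines were quantified by LC–triple-quadrupole MS in dynamic MRM mode against external calibration curves, with drift correction within each batch. The samples were whole anaerobic mGAM cultures of four gut bacterial strains, grown for 27 h at 37 °C in 80 µL wells and extracted with cold acetonitrile/methanol with 0.1% formic acid, then centrifuged. Values are reported as fold change over DMSO controls on the same plate. The mean of 2 biological replicates is given.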

[6] = tested on: Clostridium sporogenes DSM 1664; test: fold change of Tryptamine concentration vs plate DMSO controls (fold change (ratio)); higher = more amine produced, active = hit call of the paper (significant change in both replicates, either direction)
In short: as §2

[7] = tested on: Ruminococcus gnavus DSM 108212; test: as above
In short: as §2

Escherichia coli IAI1 [8] = test: fold change of Putrescine concentration vs plate DMSO controls (fold change (ratio)); higher = more amine produced, active = hit call of the paper (significant change in both replicates, either direction)
In short: as §2

[9] = tested on: Klebsiella aerogenes DSM 30053; test: as above
In short: as §2

Escherichia coli IAI1 [10] = test: fold change of Cadaverine concentration vs plate DMSO controls (fold change (ratio)); higher = more amine produced, active = hit call of the paper (significant change in both replicates, either direction)
In short: as §2

[11] = tested on: Klebsiella aerogenes DSM 30053; test: as above
In short: as §2

[12] = tested on: Ruminococcus gnavus DSM 108212; test: fold change of 2-Phenylethylamine concentration vs plate DMSO controls (fold change (ratio)); higher = more amine produced, active = hit call of the paper (significant change in both replicates, either direction)
In short: as §2

Structure (SMILES)	growth [1]	growth (Escherichia coli IAI1 [2])	growth [3]	growth [4]	fold change of Histamine concentration [5]	fold change of Tryptamine concentration [6]	fold change of Tryptamine concentration [7]	fold change of Putrescine concentration (Escherichia coli IAI1 [8])	fold change of Putrescine concentration [9]	fold change of Cadaverine concentration (Escherichia coli IAI1 [10])	fold change of Cadaverine concentration [11]	fold change of 2-Phenylethylamine concentration [12]
CC(C)N1C(=O)c2ccccc2NS1(=O)=O	1.02	1.03	0.992	1.17	0.978 (inactive)	0.976 (inactive)	0.99 (inactive)	0.969 (inactive)	0.979 (inactive)	0.979 (inactive)	0.987 (inactive)	1.03 (inactive)
CC(O)(CS(=O)(=O)c1ccc(F)cc1)C(=O)Nc1ccc(C#N)c(C(F)(F)F)c1 (stereo unspecified) [Bicalutamide]	1.06	1.01	1.08	1.15	0.914 (inactive)	1.09 (inactive)	1.06 (inactive)	1.08 (inactive)	0.973 (inactive)	1.01 (inactive)	1.02 (inactive)	1.04 (inactive)
CCCSP(=O)(OCC)Oc1ccc(Br)cc1Cl (stereo unspecified)	0.919	0.968	1.03	0.964	1.01 (inactive)	1.03 (inactive)	0.941 (inactive)	1 (inactive)	1.02 (inactive)	1.03 (inactive)	0.995 (inactive)	0.9 (inactive)
CC(C)N(CCC(C(N)=O)(c1ccccc1)c1ccccn1)C(C)C (stereo unspecified) [Disopyramide]	1.08	1.04	1.01	0.817	0.927 (inactive)	0.996 (inactive)	1 (inactive)	1.06 (inactive)	0.996 (inactive)	1.01 (inactive)	1 (inactive)	0.972 (inactive)
CC(C)C[C@H](CN)CC(=O)O [Pregabalin]	0.96	0.982	0.982	0.865	1.06 (inactive)	1.04 (inactive)	1.05 (inactive)	1.03 (inactive)	1 (inactive)	1.02 (inactive)	0.982 (inactive)	1.06 (inactive)
COC(=O)N(OC)c1ccccc1COc1ccn(-c2ccc(Cl)cc2)n1	0.99	0.988	1.07	1.02	1.02 (inactive)	1.02 (inactive)	0.921 (inactive)	1.04 (inactive)	1.02 (inactive)	1.01 (inactive)	1 (inactive)	0.888 (inactive)
Clc1ccc(C(c2ccc(Cl)cc2)C(Cl)(Cl)Cl)cc1	0.984	0.974	0.996	1.12	1.03 (inactive)	1.02 (inactive)	0.962 (inactive)	1.06 (inactive)	1.02 (inactive)	0.957 (inactive)	1 (inactive)	0.914 (inactive)
CC(C)(C)NCC(O)c1ccccc1Cl (stereo unspecified) [Tulobuterol hydrochloride]	1.21	1.07	1	0.927	1.04 (inactive)	1.08 (inactive)	0.664 (inactive)	1.07 (inactive)	1.01 (inactive)	0.968 (inactive)	0.99 (inactive)	0.653 (inactive)
O=[N+]([O-])O[C@H]1CO[C@H]2[C@@H]1OC[C@H]2O[N+](=O)[O-] [Isosorbide dinitrate]	0.818	1.09	1.08	1.25	0.954 (inactive)	1.03 (inactive)	1 (inactive)	1.06 (inactive)	0.97 (inactive)	0.94 (inactive)	1.02 (inactive)	1.06 (inactive)
CS(=O)(=O)c1cc(C(F)(F)F)ccc1C(=O)c1cnoc1C1CC1	0.937	1.09	1.09	0.964	0.825 (inactive)	0.986 (inactive)	0.989 (inactive)	0.958 (inactive)	0.976 (inactive)	0.905 (inactive)	1.01 (inactive)	1 (inactive)
O=[N+]([O-])/N=C1\NCCN1Cc1ccc(Cl)nc1	1.04	0.975	0.996	0.979	0.986 (inactive)	1.01 (inactive)	0.989 (inactive)	0.964 (inactive)	0.998 (inactive)	0.98 (inactive)	0.998 (inactive)	1 (inactive)
CCCN(CCOc1c(Cl)cc(Cl)cc1Cl)C(=O)n1ccnc1	1.07	0.976	1.01	0.951	1.02 (inactive)	1.05 (inactive)	1.02 (inactive)	1 (inactive)	1.01 (inactive)	1.02 (inactive)	0.998 (inactive)	1.04 (inactive)
OC(Cn1cncn1)(c1ccc(F)cc1)c1ccccc1F (stereo unspecified)	1.15	1.06	1.01	0.99	1.01 (inactive)	0.985 (inactive)	0.984 (inactive)	1.03 (inactive)	1.02 (inactive)	1.03 (inactive)	0.992 (inactive)	0.948 (inactive)
CN/C(=N\[N+](=O)[O-])NCc1cnc(Cl)s1	0.943	0.968	0.989	0.944	1.01 (inactive)	0.953 (inactive)	0.989 (inactive)	0.98 (inactive)	1 (inactive)	1.07 (inactive)	0.994 (inactive)	1 (inactive)
CCC(=O)Nc1ccc(Cl)c(Cl)c1	0.942	0.949	0.942	1.01	1.11 (inactive)	0.963 (inactive)	1.02 (inactive)	1.01 (inactive)	0.863 (inactive)	0.929 (inactive)	1.16 (inactive)	1.13 (inactive)
O=P1(N(CCCl)CCCl)NCCCO1 (stereo unspecified) [Cyclophosphamide]	0.997	1.02	0.997	1.11	1.03 (inactive)	0.997 (inactive)	1.02 (inactive)	1.01 (inactive)	1.01 (inactive)	1.02 (inactive)	0.999 (inactive)	1.03 (inactive)
O=c1c2ccccc2[se]n1-c1ccccc1 [Ebselen]	1.02	1.12	1.14	1.14	0.916 (inactive)	0.823 (inactive)	0.801 (inactive)	1.02 (inactive)	0.959 (inactive)	0.953 (inactive)	0.984 (inactive)	0.851 (inactive)
COc1ccc2c(c1)[C@]13CCCC[C@@H]1[C@H](C2)N(C)CC3 [Dextromethorphan hydrobromide monohydrate]	1.05	0.975	1.05	0.761	0.977 (inactive)	0.991 (inactive)	0.998 (inactive)	0.962 (inactive)	0.999 (inactive)	1.01 (inactive)	1.02 (inactive)	1.04 (inactive)
CCCC(Cn1cncn1)c1ccc(Cl)cc1Cl (stereo unspecified)	0.931	0.973	1.02	0.977	1.02 (inactive)	1.01 (inactive)	0.984 (inactive)	1.02 (inactive)	1.02 (inactive)	0.965 (inactive)	0.997 (inactive)	0.953 (inactive)
c1ccc2c(c1)OCC(C1=NCCN1)O2 (stereo unspecified) [Idazoxan hydrochloride]	1.09	1.01	1.01	0.978	1 (inactive)	0.976 (inactive)	0.832 (inactive)	1.1 (inactive)	0.998 (inactive)	0.996 (inactive)	0.996 (inactive)	0.785 (inactive)
CNC(=O)c1cc(Cl)cc(C)c1NC(=O)c1cc(Br)nn1-c1ncccc1Cl	0.896	1.11	1.06	1.17	0.901 (inactive)	0.953 (inactive)	0.997 (inactive)	1.02 (inactive)	0.982 (inactive)	0.964 (inactive)	0.999 (inactive)	1.01 (inactive)
CC(C)N(C(=O)COc1nnc(C(F)(F)F)s1)c1ccc(F)cc1	0.961	0.973	1.01	0.978	1.02 (inactive)	1.01 (inactive)	0.886 (inactive)	1 (inactive)	1 (inactive)	1.02 (inactive)	0.989 (inactive)	0.832 (inactive)
S=C(NC1CCCCC1)N1CCC(c2cnc[nH]2)CC1 [Thioperamide maleate]	0.957	1.03	1.02	1.03	1.07 (inactive)	1.05 (inactive)	1.02 (inactive)	0.98 (inactive)	1.02 (inactive)	0.951 (inactive)	0.987 (inactive)	1.01 (inactive)
Nc1c([N+](=O)[O-])ccc(Oc2ccccc2)c1Cl	0.859	0.991	0.998	1.03	0.974 (inactive)	1.02 (inactive)	1.01 (inactive)	0.973 (inactive)	1.01 (inactive)	1.04 (inactive)	1.01 (inactive)	0.982 (inactive)
Cc1cc(C(C#N)c2ccc(Cl)cc2)c(Cl)cc1NC(=O)c1cc(I)cc(I)c1O (stereo unspecified) [Closantel]	0.0125	1.08	1.03	0.185	0.981 (inactive)	0.0178 (active)	0.121 (active)	1.19 (inactive)	0.984 (inactive)	1.32 (active)	1.05 (inactive)	0.13 (active)
COP(=S)(OC)SCN1C(=O)c2ccccc2C1=O	1.02	1.08	1.05	0.965	0.945 (inactive)	1.03 (inactive)	1.01 (inactive)	1.01 (inactive)	1.01 (inactive)	0.997 (inactive)	1.01 (inactive)	1 (inactive)
C[C@@H]1CC[C@H]2[C@@H](C)C(=O)O[C@@H]3O[C@@]4(C)CC[C@@H]1[C@]32OO4 [Artemisinin]	0.953	0.972	1.02	1.13	1.01 (inactive)	1.02 (inactive)	1.03 (inactive)	1.01 (inactive)	1.01 (inactive)	0.966 (inactive)	1.01 (inactive)	1.03 (inactive)
CCOCN(C(=O)CCl)c1c(C)cccc1CC	0.867	1.01	0.997	1.08	1.01 (inactive)	1.06 (inactive)	1.01 (inactive)	0.901 (inactive)	0.941 (inactive)	0.88 (inactive)	1 (inactive)	1.02 (inactive)
